Where “and” joins values, the source holds several entries; their conditions need not be identical. Equal values may be shown once. About 5,800 (36%) of roughly 16,000 compounds were called active. Inconclusive results (about 23%) are left out. Calls come from the whole dose curve; as a rule, active = well fitted curve in the direction sought with a large enough effect; inconclusive = small, poorly fitted or top-dose-only effect, or effect the other way; inactive = no such curve, though single readings can be large or run the other way. The list shows a part of the results. The source holds several records for some structures; these can differ, active in one and inactive in another.
target: Cytochrome P450 2C19 (Homo sapiens) (UniProt P33261); assay: Cytochrome panel assay with activity outcomes; conditions: recombinant CYP, pro-luciferin dealkylation, luminescence, p450-cyp2c19; series mostly up to 57.1 µM
% is set by controls: 0 for no effect and ±100 for the full control effect.

Cytochrome P450 2C19 (Homo sapiens), sequence (P33261 whole entry, looked up): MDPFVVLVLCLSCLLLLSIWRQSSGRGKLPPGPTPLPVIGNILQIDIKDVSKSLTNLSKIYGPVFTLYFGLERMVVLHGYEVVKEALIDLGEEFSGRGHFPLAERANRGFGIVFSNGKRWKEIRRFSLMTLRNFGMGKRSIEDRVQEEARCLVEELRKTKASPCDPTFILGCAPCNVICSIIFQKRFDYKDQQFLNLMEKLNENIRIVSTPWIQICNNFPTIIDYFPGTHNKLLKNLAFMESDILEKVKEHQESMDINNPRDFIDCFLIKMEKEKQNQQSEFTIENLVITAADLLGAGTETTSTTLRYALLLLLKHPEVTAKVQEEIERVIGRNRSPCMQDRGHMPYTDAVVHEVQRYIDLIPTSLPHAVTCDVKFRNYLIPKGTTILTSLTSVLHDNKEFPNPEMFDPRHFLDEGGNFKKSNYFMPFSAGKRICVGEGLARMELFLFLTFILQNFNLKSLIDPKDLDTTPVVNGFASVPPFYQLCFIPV

Row | SMILES | AC50 | activity, negative = inhibition
1 | COc1ccc2c(c1O)-c1c(OC)c(OC)cc3c1[C@H](C2)N(C)CC3 | inactive | –
2 | C[C@]12CCC3c4ccc(OCC(=O)O)cc4CCC3C1CCC2=O (some centres not stated) | – | 29.2% [at 11.4 µM] (inactive)
3 | CN1CCN(C(=O)O[C@@H]2c3nccnc3C(=O)N2c2ccc(Cl)cn2)CC1 | 15.8 µM (active) | –
4 | CC(C)[C@H](CO)Nc1nc(Nc2cccc(Cl)c2)c2ncn(C(C)C)c2n1 | inactive | –
5 | CN1CCN(c2ccc3ccccc3n2)CC1 | inactive | –
6 | O=c1[nH]oc2c1CCNC2 | inactive | –
7 | O=C(c1ccccc1)[C@H]1[C@H](c2ccccc2[N+](=O)[O-])N1C1CCCCC1 (some centres not stated) | – | -82.8% [at 11.4 µM] (inactive)
8 | Cc1c(OCC(F)(F)F)ccnc1CS(=O)c1nc2ccccc2[nH]1 (configuration not stated) | 0.1 µM (active) | –
9 | C=CCN1C[C@H](C)N([C@H](c2ccc(C(=O)N(CC)CC)cc2)c2cccc(O)c2)C[C@H]1C | inactive | –
10 | CCN1C[C@@]2(COC)CC[C@H](O)[C@@]34[C@@H]2C[C@@H]([C@@H]13)[C@]1(O)C[C@@H](OC)C2C[C@H]4[C@H]1[C@H]2OC(C)=O | inactive | –
11 | CC(N)Cc1ccccc1Sc1ccc(O)cc1 (configuration not stated) | 15.8 µM (active) | –
12 | CCCCn1c(O)c(C=NCCN2CCCCC2)c(=O)[nH]c1=O | inactive | –
13 | Cc1c([C@@H](C)[C@H]2NC[C@H](C)C[C@@H]2O)ccc2c1C[C@@H]1[C@H]2CC=C2C[C@@H](O)CC[C@@]21C | – | 26.3% [at 11.4 µM] (inactive)
14 | CCC(=O)O[C@@](Cc1ccccc1)(c1ccccc1)[C@@H](C)CN(C)C | inactive | –
15 | Cc1o[nH]c(=O)c1C[C@@H](N)C(=O)O | inactive | –
16 | CCOC(=O)C1Cc2c([nH]c3ccccc23)CN1 (configuration not stated) | 1.58 µM (active) | –
17 | CN(C(=O)Cc1ccc(Cl)c(Cl)c1)[C@H](CN1CCCC1)c1ccccc1 | 0.316 µM (active) | –
18 | NC(N)=Nc1ccc2[nH]c3c(c2c1)C[C@]1(O)[C@@H]2Cc4ccc(O)c5c4[C@]1(CCN2CC1CC1)[C@H]3O5 | inactive | –
19 | CC(C)CN1CC2(CCN(C(=O)Oc3ccccc3)CC2)C1 | inactive | –
20 | CC(=O)Nc1ccccc1C(=O)OCc1ccc(C(=O)c2ccccc2)cc1 | 3.55 µM (active) | –
21 | CC(=O)[C@@H]1CC[C@@H]2[C@@H]3CCC4=CC(=O)CC[C@@]4(C)[C@H]3CC[C@]21C | inactive | –

Row | SMILES | AC50 | activity, negative = inhibition
22 | CC(=O)O[C@H]1C[C@@H](O[C@@H]2[C@H](C)O[C@H](O[C@@H]3[C@H](C)O[C@H](O[C@@H]4CC[C@@]5(C)[C@@H](CC[C@]6(C)[C@]5(C)C[C@H](O)[C@]5(C)[C@@H](C7=CC(=O)OC7)CC[C@@]56O)C4)C[C@@H]3O)C[C@@H]2O)O[C@@H](C)[C@H]1O[C@H]1O[C@@H](CO)[C@@H](O)[C@@H](O)[C@@H]1O | inactive | –
23 | CS(=O)c1ccc(-c2nc(-c3ccc(F)cc3)c(-c3ccncc3)[nH]2)cc1 (configuration not stated) | inactive and 39.8 nM (active) | –
24 | C[N+]1(C)C2CC(OC(=O)C(CO)c3ccccc3)CC1[C@@H]1O[C@H]21 (some centres not stated) | inactive | –
25 | CC1(C)[C@@H]2CC[C@]1(C)CN(CCC[N+](C)(C)C)C2 | – | 6.07% [at 11.4 µM] (inactive)
26 | O=C(c1cc(-c2ccccc2)nc2ccccc12)N1CCC2(CC1)OCCO2 | 10 µM (active) | –
27 | Cc1cc(Cc2cc(C)c(N)cc2N)c(N)cc1N | – | -42.7% [at 11.4 µM] (inactive)
28 | CC[C@@H]1[C@@H]2C[C@H]3[C@H]4N(C)c5ccccc5[C@@]45C[C@@H]([C@@H]2[C@@H]5O)N3[C@H]1O | inactive | –
29 | N=C(N)c1ccc(-c2ccc(-c3ccc(C(=N)N)cc3)o2)cc1 | – | 37% [at 11.4 µM] (inactive)
30 | Cc1nc2sccc2c(=O)n1-c1ccccc1Cl | 2.82 µM (active) | –
31 | Oc1ccc2c3c1O[C@H]1c4c(c5ccccc5n4Cc4ccccc4)C[C@]4(O)[C@H](C2)N(CC2CC2)CC[C@@]314 | inactive | –
32 | S=C=Nc1cccc(C2(N3CCCCC3)CCCCC2)c1 | inactive | –
33 | CNCCc1c[nH]c2ccc(O)cc12 | inactive | –
34 | CN1CCN(c2ncc3ncc(=O)n(C)c3n2)CC1 | inactive | –
35 | C[C@@H]1O[C@@H](O[C@H]2C[C@@H](O)[C@]3(CO)[C@@H]4[C@@H](O)C[C@]5(C)[C@H]([C@@H]6COC(=O)C6)CC[C@@]5(O)[C@H]4CC[C@@]3(O)C2)[C@H](O)[C@H](O)[C@@H]1O | inactive | –
36 | c1ccc(CN2CCCC3(CCNCC3)C2)cc1 | inactive | –
37 | COC(=O)c1[nH]c2ccc(Br)cc2c1NC(=O)Oc1ccccc1 | 11.2 µM (active) | –
38 | Cc1ccc(C2CC(=O)C(C=NCCN3CCN(C(=O)Cc4ccccc4)CC3)=C(O)C2)cc1 (configuration not stated) | 3.16 µM (active) | –
39 | C=CCN1CCC2(C)c3cc(O)ccc3C[C@H]1[C@H]2C | inactive | –
40 | COC(=O)N1CCC2(CCCN(C)C2)CC1 | inactive | –
41 | Clc1ccccc1-c1cncnc1NCCc1cnc[nH]1 | 0.0126 µM (active) | –
42 | CCOC(=O)C1=C(C)OC(N)=C(C#N)C12C(=O)N(C)c1ccccc12 (configuration not stated) | 28.2 µM (active) | –

Row | SMILES | AC50 | activity, negative = inhibition
43 | C/C(=N\OC(=O)NC(C)C)c1sc(-c2ccccc2)nc1C | 10 µM (active) | –
44 | COc1ccc2c(c1OC)C(=O)O[C@H]2[C@H]1c2cc3c(cc2CCN1C)OCO3 | 1.26 µM (active) | –
45 | c1csc(CN2CCC3(CCNCC3)CC2)n1 | inactive | –
46 | O=[As](O)(O)c1ccc(N=Nc2ccc(O)cc2)cc1 | – | -12.7% [at 11.4 µM] (inactive)
47 | CCOC(=O)[C@@H]1[C@@H]2c3ccccc3-c3ccccc3[C@H]2C[C@H]1O | 2 µM (active) | –
48 | CN1CCN(c2ccc([N+](=O)[O-])c3[nH]o[n+](=O)c23)CC1 | – | -37.2% [at 11.4 µM] (inactive)
49 | COc1cccc(-n2c(O)c(C=NCCN3CCOCC3)c(=O)[nH]c2=O)c1 | inactive | –
50 | c1ccc2c(c1)OC[C@@H](C1=NCCN1)O2 | inactive and 7.94 µM (active) | –
51 | O=c1ccc2[nH]cc(C3=CCNCC3)c2[nH]1 | 0.126 µM (active) | –
52 | CCCCC/C=C\C/C=C\C/C=C\C/C=C\CCCC(=O)NCC(=O)O | inactive | –
53 | CC[N+](CC)(CCNC(=O)C(=O)NCC[N+](CC)(CC)Cc1ccccc1Cl)Cc1ccccc1Cl | inactive | –
54 | O=C(O)[C@H]1[C@H](C(=O)O)[C@H]2CC[C@@H]1O2 | inactive | –
55 | NC(=O)CN1CCCC1=O | inactive | –
56 | CC(C(=O)c1c[nH]c2ccccc12)N1CCSCC1 (configuration not stated) | 8.91 µM (active) | –
57 | COC(=O)[C@@H]1c2cc3c(c(O)c2[C@@H](O)C[C@]1(C)O)C(=O)c1c(O)cc2c(c1C3=O)O[C@H]1O[C@@]2(C)[C@@H](O)[C@H](N(C)C)[C@H]1O | – | -43.8% [at 11.4 µM] (inactive)
58 | CCN(CC)C(=O)N[C@@H]1C[C@H]2c3cccc4[nH]cc(c34)C[C@@H]2N(C)C1 | inactive | –
59 | CC(=O)OCC1=C(C(=O)[O-])N2C(=O)[C@@H](NC(=O)CCC[C@@H](N)C(=O)[O-])[C@@H]2SC1.[Zn+2] | inactive | –
60 | C[C@@]12CCC(=O)C=C1C=C[C@H]1[C@H]3CC[C@](O)(CCC(=O)O)[C@]3(C)CC[C@@H]12 | inactive | –
61 | O=C(C[n+]1ccc2ccccc2c1)c1ccc2ccc3ccccc3c2c1 | – | 1.57% [at 11.4 µM] (inactive)
62 | Cc1cccc([C@H](C)c2cnc[nH]2)c1C | 5.01 µM (active) | –

Source: PubChem BioAssay AID1851 (National Center for Advancing Translational Sciences (NCATS), 2009)
